# Reference: PubChem BioAssay (EPA / NIEHS)
# Where “and” joins values, the source holds several entries; their conditions need not be identical. Identical values can stand only once. Records with an inconclusive call do not appear. Some compounds were tested as several samples or in several runs, with calls that do not always agree. Calls of active or inactive are those of the source. How the source made its calls, unless noted: active means hit-call score of the fitted dose curve at least 0.9, where 1 is the maximum; inactive means score below 0.9.
# Assays:
# [1] = read-out: Interleukin-8 (IL8), CXCL8 (gene 3576); experiment: BSK_3C_IL8: BioMAP Diversity Plus: 3C Assay for Interleukin-8 (IL8) Biomarker Activity (AID 2283020); conditions: primary human endothelial cells (HUVEC); actives raise or lower the signal
# Outline: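 Endothelial primary cells of human umbilical vein origin are dosed with chemical; after 24 h the IL-8 biomarker is measured by ELISA, and concentration–response is fitted in both directions versus DMSO.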
# [2] = read-out: Monokine induced gamma interferon (MIG), CXCL9 (gene 4283); experiment: BSK_3C_MIG: BioMAP Diversity Plus: 3C Assay for Monokine induced gamma interferon (MIG) Biomarker Activity (AID 2283021); conditions: primary human endothelial cells (HUVEC); actives raise or lower the signal;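 on AC50: MIG protein level measured by immunoassay in the treated endothelial cultures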
# Outline: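 Endothelial primary cells (human umbilical vein) are dosed with test chemical in the 3C system. MIG levels are measured by ELISA at 24 h and fitted in both directions relative to DMSO.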
# [3] = target: human Vitamin D Receptor (VDR), VDR (gene 7421) (UniProt P11473); experiment: ATG_VDR_TRANS: Attagene TRANS-FACTORIAL HepG2 Assay for human Vitamin D Receptor (VDR) (AID 2283022; active means hit-call score of the fitted dose curve at least 0.9, where 1 is the maximum)
# Outline: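 HepG2 cells were transiently transfected with multiple GAL4-UAS reporter units, so signal reflects exogenous chimeric receptor-Gal4 activity. After 24 h compound exposure, reporter mRNA was measured by RT-PCR, fluorescent labelling and capillary electrophoresis, fitted for gain of signal versus DMSO.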
# [4] = BSK_3C_SRB: Viability Assessment in the BioMAP Diversity Plus: 3C Assay (AID 2283023); conditions: primary human endothelial cells (HUVEC);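 further: fitted both ways against DMSO so a hit may be signal rise or drop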
# Outline: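 Primary human umbilical vein endothelial cells in the 3C system were read 24 h after compound dosing. Total protein was stained with 0.1% sulforhodamine B after 10% TCA fixation and read at 560 nm, with bidirectional fitting against DMSO as baseline.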
# [5] = BSK_4H_SRB: Viability Assessment in the BioMAP Diversity Plus: 4H Assay (AID 2283027); conditions: primary human endothelial cells (HUVEC);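 further: cells exposed to compound for 24 h before staining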;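 on AC50: curves fitted both ways versus DMSO so AC50 may be loss or gain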
# Outline: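 HUVEC, 24 h post-dose; 10% TCA fix, 0.1% SRB stain, A560 nm. Total protein = overt cytotoxicity, parallel to biomarker read. Bidirectional fit vs DMSO baseline.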
# [6] = BSK_BE3C_SRB: Viability Assessment in the BioMAP Diversity Plus: BE3C Assay (AID 2283028); conditions: primary human bronchial epithelial cells;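 on AC50: fitted both ways so AC50 may mark signal gain or loss versus DMSO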
# Outline: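 Human primary bronchial epithelial cells were exposed to test chemicals for 24 h. Total protein in parallel cultures was then measured by staining with 0.1% sulforhodamine B after 10% TCA fixation, with absorbance read at 560 nm. Activity was fitted bidirectionally against DMSO.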
# [7] = read-out: Thrombomodulin, THBD (gene 7056); experiment: BSK_3C_Thrombomodulin: BioMAP Diversity Plus: 3C Assay for Thrombomodulin Biomarker Activity (AID 2283029); conditions: primary human endothelial cells (HUVEC); actives raise or lower the signal
# Outline: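 Endothelial cells from umbilical vein are dosed with test chemical and incubated 24 h. Thrombomodulin is then quantified by ELISA, with DMSO serving as negative control and activity baseline.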
# [8] = read-out: Urokinase-type plasminogen activator receptor (uPAR), PLAUR (gene 5329); experiment: BSK_4H_uPAR: BioMAP Diversity Plus: 4H Assay for Urokinase-type plasminogen activator receptor (uPAR) Biomarker Activity (AID 2283030); conditions: primary human endothelial cells (HUVEC); actives raise or lower the signal
# Outline: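 Primary human umbilical vein endothelial cells were exposed to chemical for 24 h before cell-surface uPAR was quantified by ELISA. Activity was fitted bidirectionally against the DMSO negative control baseline.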
# [9] = read-out: Vascular endothelial growth factor receptor 2 (Homo sapiens) (UniProt P35968); experiment: BSK_4H_VEGFRII: BioMAP Diversity Plus: 4H Assay for Vascular endothelial growth factor receptor 2 (VEGFR2) Biomarker Activity (AID 2283031); conditions: primary human endothelial cells (HUVEC); actives raise or lower the signal
# Outline: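 Primary human umbilical vein endothelial cells in the BioMAP 4H system were dosed with test chemical, and 24 h later VEGFRII was measured by ELISA. Activity was fitted bidirectionally against DMSO as negative control and baseline.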
# [10] = read-out: Human Leukocyte Antigen - DR isotype (HLADR), HLA-DRA (gene 3122); experiment: BSK_BE3C_HLADR: BioMAP Diversity Plus: BE3C Assay for Human Leukocyte Antigen - DR isotype (HLADR) Biomarker Activity (AID 2283032); conditions: primary human bronchial epithelial cells; actives raise or lower the signal
# Outline: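 Chemicals are dosed onto BE3C bronchial epithelial cultures of human origin and left 24 h. HLA-DR is then measured by ELISA, and the endpoint is fitted in both directions using DMSO as the activity baseline.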
# [11] = read-out: Vascular cell adhesion molecule 1 (VCAM1), VCAM1 (gene 7412); experiment: BSK_4H_VCAM1: BioMAP Diversity Plus: 4H Assay for Vascular cell adhesion molecule 1 (VCAM1) Biomarker Activity (AID 2283033); conditions: primary human endothelial cells (HUVEC); actives raise or lower the signal;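 on outcome: cell-surface VCAM-1 protein measured by ELISA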
# Outline: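 Chemicals are added to primary human umbilical vein endothelial cells. After 24 h, VCAM-1 levels are measured by ELISA. Values come from bidirectional fitting referenced to DMSO.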
# [12] = read-out: Interferon-gamma inducible Protein 10 (IP10), CXCL10 (gene 3627); experiment: BSK_BE3C_IP10: BioMAP Diversity Plus: BE3C Assay for Interferon-gamma inducible Protein 10 (IP10) Biomarker Activity (AID 2283034); conditions: primary human bronchial epithelial cells; actives raise or lower the signal
# Outline: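 IP-10 quantified by ELISA serves as the endpoint. Cells: primary human bronchial epithelium, read 24 h after compound addition. Activity is derived by bidirectional fitting with DMSO as negative control.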
# [13] = read-out: Plasminogen activator inhibitor-1 (PAI1), SERPINE1 (gene 5054); experiment: BSK_BE3C_PAI1: BioMAP Diversity Plus: BE3C Assay for Plasminogen activator inhibitor-1 (PAI1) Biomarker Activity (AID 2283037); conditions: primary human bronchial epithelial cells; actives raise or lower the signal
# Outline: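 Values derive from bidirectional fitting against DMSO baseline of PAI-1 levels, measured by ELISA in human bronchial epithelial cells 24 h after compound addition.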
# [14] = read-out: urokinase plasminogen activator (uPA), PLAU (gene 5328); experiment: BSK_BE3C_uPA: BioMAP Diversity Plus: BE3C Assay for urokinase plasminogen activator (uPA) Biomarker Activity (AID 2283038); conditions: primary human bronchial epithelial cells; actives raise or lower the signal;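 further: uPA protein level quantified by ELISA in cell cultures; uPA read one day after compound addition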
# Outline: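 Human primary bronchial epithelial cells were exposed to chemical for 24 h, then uPA levels were measured by ELISA. Responses were fitted bidirectionally against DMSO as negative control and baseline. Parallel SRB staining of total protein gauged overt cytotoxicity.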
# [15] = read-out: Urokinase-type plasminogen activator receptor (uPAR), PLAUR (gene 5329); experiment: BSK_BE3C_uPAR: BioMAP Diversity Plus: BE3C Assay for Urokinase-type plasminogen activator receptor (uPAR) Biomarker Activity (AID 2283039); conditions: primary human bronchial epithelial cells; actives raise or lower the signal;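 on outcome: cells exposed to compound for one day before measurement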
# Outline: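 Steps: dose human primary bronchial epithelial cells, incubate 24 h, measure uPAR by ELISA, then fit gain- or loss-of-signal response bidirectionally relative to DMSO.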
# [16] = read-out: Pselectin, SELP (gene 6403); experiment: BSK_4H_Pselectin: BioMAP Diversity Plus: 4H Assay for Pselectin Biomarker Activity (AID 2283026); conditions: primary human endothelial cells (HUVEC); actives raise or lower the signal
# Outline: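 Endothelial primary cells (human umbilical vein) are dosed, incubated 24 h, and assayed for surface P-selectin by ELISA; responses in either direction are fitted relative to the DMSO negative control.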
# [17] = read-out: Matrix Metallopeptidase 1 (MMP1), MMP1 (gene 4312); experiment: BSK_BE3C_MMP1: BioMAP Diversity Plus: BE3C Assay for Matrix Metallopeptidase 1 (MMP1) Biomarker Activity (AID 2283024); conditions: primary human bronchial epithelial cells; actives raise or lower the signal
# Outline: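 MMP1 signal, measured by ELISA after a 24 h chemical exposure of human primary bronchial epithelial cells, is analysed with bidirectional fitting using DMSO as negative control.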
# [18] = BSK_3C_Vis: BioMAP Diversity Plus: 3C Assay for Morphology Visualization (AID 2283025); conditions: primary human endothelial cells (HUVEC);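 further: fitted both ways so gain or loss versus DMSO counts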
# Outline: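 Morphology read by light microscopy serves as a background control for the multiplexed 3C assay in human umbilical vein endothelial cells, taken 24 h after dosing, with DMSO as the negative control and bidirectional curve fitting.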
# [19] = read-out: Transforming growth factor beta 1 (TGFb1), TGFB1 (gene 7040); experiment: BSK_BE3C_TGFb1: BioMAP Diversity Plus: BE3C Assay for Transforming growth factor beta 1 (TGFb1) Biomarker Activity (AID 2283036;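 on outcome: TGF-b1 protein level measured by ELISA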); conditions: primary human bronchial epithelial cells; actives raise or lower the signal
# Outline: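 Bronchial epithelial primary cells are treated with test chemical, then TGF-b1 is quantified by ELISA after 24 hours. Values derive from bidirectional fitting against DMSO, with cytotoxicity checked by SRB staining in parallel cultures.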
# Sequence of human Vitamin D Receptor (VDR), VDR (gene 7421) (P11473 whole entry, looked up, the tested form may be a part): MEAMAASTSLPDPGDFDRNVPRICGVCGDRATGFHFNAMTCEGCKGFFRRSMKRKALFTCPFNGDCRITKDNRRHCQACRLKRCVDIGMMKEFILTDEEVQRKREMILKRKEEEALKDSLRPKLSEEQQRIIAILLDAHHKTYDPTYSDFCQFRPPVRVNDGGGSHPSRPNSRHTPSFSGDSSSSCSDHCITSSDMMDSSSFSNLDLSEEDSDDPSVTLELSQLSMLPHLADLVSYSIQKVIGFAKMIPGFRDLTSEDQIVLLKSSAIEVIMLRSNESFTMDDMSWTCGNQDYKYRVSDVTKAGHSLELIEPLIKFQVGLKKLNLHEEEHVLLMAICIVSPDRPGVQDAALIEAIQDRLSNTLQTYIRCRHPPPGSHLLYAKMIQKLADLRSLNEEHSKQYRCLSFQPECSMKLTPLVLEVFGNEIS
smiles,measurement,setting,value
CCCCN(CCO)CCO,outcome,[1],inactive
same,outcome,[2],inactive
same,outcome,[3],inactive
same,outcome,[4],inactive
same,outcome,[5],inactive
same,outcome,[6],inactive
same,outcome,[7],inactive
same,outcome,[8],inactive
same,outcome,[9],inactive
same,outcome,[10],inactive
same,outcome,[11],inactive
same,outcome,[12],inactive
same,outcome,[13],inactive
same,outcome,[14],inactive
same,outcome,[15],inactive
CC(C)CCCC(C)(C)O,outcome,[1],inactive
same,outcome,[2],inactive
same,outcome,[4],inactive
same,outcome,[16],inactive
same,outcome,[5],inactive
same,outcome,[6],inactive
same,outcome,[7],inactive
same,outcome,[8],inactive
same,outcome,[9],inactive
same,outcome,[10],inactive
same,outcome,[11],inactive
same,outcome,[12],inactive
same,outcome,[13],inactive
same,outcome,[15],inactive
CC(=O)OCC=C(C)CCC=C(C)CCC=C(C)C,outcome,[1],inactive
same,outcome,[2],inactive
same,outcome,[3],inactive
same,outcome,[4],inactive
same,outcome,[17],inactive
same,outcome,[18],inactive
same,outcome,[5],inactive
same,outcome,[6],inactive
same,outcome,[7],inactive
same,outcome,[8],inactive
same,outcome,[9],inactive
same,AC50,[10],3.97 µM (active)
same,outcome,[11],inactive
same,AC50,[12],8.81 µM (active)
same,outcome,[19],inactive
same,AC50,[13],0.016 µM (active)
same,outcome,[15],inactive
OCC(F)(OC(F)(F)C(F)(OC(F)(F)C(F)(F)C(F)(F)F)C(F)(F)F)C(F)(F)F (centres undefined),AC50,[1],6.2 µM (active)
same,outcome,[1],inactive
same,AC50,[2],3.71 µM (active)
same,outcome,[2],inactive
same,AC50,[4],4.48 µM (active) and 3.3 µM (active)
same,AC50,[5],5.19 µM (active) and 3.7 µM (active)
same,outcome,[6],inactive
same,AC50,[7],4.76 µM (active) and 2.31 µM (active)
same,outcome,[8],inactive
same,outcome,[9],inactive
same,AC50,[10],5.06 µM (active)
same,outcome,[10],inactive
same,AC50,[11],2.41 µM (active)
same,outcome,[11],inactive
same,AC50,[12],4.78 µM (active)
same,outcome,[12],inactive
same,outcome,[13],inactive
same,outcome,[15],inactive
O=S1(=O)CC(Cl)(Cl)C(Cl)(Cl)C1,AC50,[1],0.548 µM (active)
same,AC50,[2],1.34 µM (active)
same,AC50,[4],5.02 µM (active)
same,AC50,[18],20 µM (active)
same,AC50,[5],992 nM (active)
same,AC50,[6],1.18 µM (active)
same,outcome,[7],inactive
same,AC50,[8],0.921 µM (active)
same,outcome,[9],inactive
same,AC50,[10],0.96 µM (active)
same,AC50,[11],0.582 µM (active)
same,AC50,[12],1.07 µM (active)
same,AC50,[19],0.582 µM (active)
same,AC50,[13],1.61 µM (active)
same,AC50,[15],1.66 µM (active)
